Experimental data: PubChem BioAssay (EPA / NIEHS)
Active and inactive are the calls of the source. How the source made its calls: active means hit-call score of the fitted dose curve at least 0.9, where 1 is the maximum; inactive means score below 0.9.

Each compound was assayed on TIMP metallopeptidase inhibitor 2 (TIMP2), TIMP2 (gene 7077) (assay: BSK_KF3CT_TIMP2: BioMAP Diversity Plus: KF3CT Assay for TIMP metallopeptidase inhibitor 2 (TIMP2) Biomarker Activity (AID 2283071)). Details: primary human keratinocytes with fibroblasts; actives raise or lower the signal.
Procedure: BSK_KF3CT is a cell-based, multiplexed-readout assay that uses keratinocytes and foreskin fibroblasts, a human skin primary cell co-culture, with measurements taken at 24 hours after chemical dosing in a 96-well plate.BSK_KF3CT_TIMP2 is an assay component measured in the BSK_KF3CT assay. It measures TIMP-2 antibody related to regulation of gene expression using ELISA technology.Data from the assay component BSK_KF3CT_TIMP2 was analyzed into 1 assay endpoint. This assay endpoint, BSK_KF3CT_TIMP2, was analyzed with bidirectional fitting relative to DMSO as the negative control and baseline of activity. Using a type of binding reporter, gain or loss-of-signal activity can be used to understand changes in the signaling as they relate to the gene TIMP2. Furthermore, this assay endpoint can be referred to as a primary readout, because this assay has produced multiple assay endpoints where this one serves a signaling function. To generalize the intended target to other relatable targets, this assay endpoint is annotated to the protease inhibitor intended target family, where the subfamily is metalloproteinase inhibitor.
The levels of cell surface (or secreted, indicated by the prefix "s") biomarker endpoints were measured by ELISA. Overt cytotoxicity to cells in confluent adherent cultures (all systems other than the BT system) was assessed by measuring total protein levels using sulforhodamine B (SRB) staining in parallel cultures at the time of biomarker measurements, indicated as SRB endpoints. For proliferation assays for adherent cell types, individual cell types are cultured at sub-confluence and relative cell numbers quantified by SRB staining at time points optimized for each system (48 h: 3C and CASM3C systems; 72 h: BT and HDF3CGF systems; 96 h: SAg system). SRB was performed by staining cells with 0.1% SRB after fixation with 10% TCA and reading wells at 560 nm.Viability and proliferation of PBMC (T cells) was quantified by Alamar Blue reduction for the SAg and BT systems. For PBMC viability (referred to as PBMC Cytotoxicity within the assay endpoint names), cells were plated (75,000/well in a 96-well plate) and then chemical samples added for 1 h before addition of activators, SEB and TSST-1 (20 ng/mL final concentration each). Cells were incubated for 90 h. Then, Alamar Blue (20 uL/well) (Invitrogen, Cat DAL1100) was added for 6 h, and the plates were read with a fluorescence microplate reader at 546/580 nm (excitation/emission). For PBMC proliferation, cells were plated and activated as above but incubated for only 16 h prior to addition of Alamar Blue. Plates were read after 6 h.

SMILES	outcome	AC50
CC(COCC(C)OC(=O)c1ccccc1)OC(=O)c1ccccc1 (stereo not given)	inactive	
CN(C)C(=O)NC1(c2ccccc2)CCN(CC[C@@]2(c3ccc(F)c(F)c3)CN(C(=O)c3ccccc3)CCO2)CC1	inactive	
COC(=O)[C@H]1[C@H]2C[C@@H]3c4[nH]c5cc(OC)ccc5c4CCN3C[C@H]2C[C@@H](OC(=O)c2cc(OC)c(OC)c(OC)c2)[C@@H]1OC	inactive	
Cc1occc(=O)c1O	inactive	
Cc1cn([C@H]2C=C[C@@H](CO)O2)c(=O)[nH]c1=O	inactive	
C/C=C/c1ccc(OC)cc1	inactive	
NC=O	inactive	
COc1ccc(OC(F)(F)F)cc1CN[C@H]1CCCN[C@H]1c1ccccc1	inactive	
CC1=C(C)S(=O)(=O)CCS1(=O)=O	inactive	
CC(C)c1cccc(C(C)C)c1NC(=O)NS(=O)(=O)c1cc(C(C)(C)O)co1	inactive	
CC(=O)O[C@]1(C(C)=O)CC[C@H]2[C@@H]3C=C(Cl)C4=CC(=O)[C@@H]5C[C@@H]5[C@]4(C)[C@H]3CC[C@@]21C	inactive	
CC(=O)CC(c1ccccc1)c1c(O)c2ccccc2oc1=O (stereo not given)	inactive	
Cc1cc(SC2=C(O)C[C@@](CCc3ccc(N)cc3)(C(C)C)OC2=O)c(C(C)(C)C)cc1CO	inactive	
Oc1ccc(O)cc1	inactive	
CSc1ccc(Oc2ccc(S(N)(=O)=O)cc2CN(C)C)cc1C	inactive	
Cc1c(C)c2c(c(C)c1O)CCC(C)(COc1ccc(CC3SC(=O)NC3=O)cc1)O2 (stereo not given)		20 µM (active)
C=CCCCCCCCCCCCC	inactive	
CCCCCCC(C=O)=Cc1ccccc1	inactive	
NC1CCCCC1	inactive	
O=[Si]=O	inactive	

SMILES	outcome	AC50
C#CC(O)C(CC)CCCC (stereo not given)	inactive	
CCCC(=O)O	inactive	
CCCCC(CC)COC(=O)CCCCCCCC(=O)OCC(CC)CCCC (stereo not given)	inactive	
NC(=Nc1ccccc1)Nc1ccccc1	inactive	
O=C(Oc1ccccc1)c1cccc(C(=O)Oc2ccccc2)c1	inactive	
S=c1[nH]c2ccccc2s1	inactive	
CC(C)(C)c1ccccc1	inactive	
CC(C)COC(=O)CCCCC(=O)OCC(C)C	inactive	
O=C1NC(=O)C(c2ccccc2)(c2ccccc2)N1	inactive	
CCCCC(CC)CO (stereo not given)	inactive	
CN(C)C(=O)NC1(c2ccccc2)CCN(CCC[C@]2(c3ccc(Cl)c(Cl)c3)CCCN(C(=O)c3ccccc3)C2)CC1	inactive	
Oc1ccccc1O	inactive	
Nc1nc(Cl)nc2c1ncn2[C@H]1C[C@H](O)[C@@H](CO)O1	inactive	
O=C(O)CN(CC(=O)O)CC(=O)O	inactive	
CCCC[C@H]1CN(CC2CCOCC2)C(=O)OC12CCN(C1(C)CCN(C(=O)c3c(C)ncnc3C)CC1)CC2	inactive	
Nc1nc(=S)c2[nH]cnc2[nH]1	inactive	
COC(=O)CCCC(=O)OC	inactive	
CCCCc1nc2cccnc2n1Cc1ccc(-c2ccccc2-c2nnn[nH]2)cc1	inactive	
O=C(O)c1[nH]n(-c2ccc(S(=O)(=O)O)cc2)c(=O)c1N=Nc1ccc(S(=O)(=O)O)cc1	inactive	
NCCOCCOCCN	inactive	
